Assay results from PubChem BioAssay (Tox21).
Values joined by “and” are separate entries in the source; they are usually repeats but may differ in a detail not shown here. Equal entries are not always repeated. Inconclusive results are not listed. A call without a number means that no potency is given here. Some structures have more than one record in an assay (separate samples or runs), and their calls can disagree. Active and inactive are the calls of the source. Calls follow the shape of the dose curve; as a rule, active = well fitted activation curve with a large enough effect in the repeat runs; inconclusive = weak or mixed curves; inactive = flat fitted curve, though single readings scatter.

assay: A CellTox Green Cytotoxicity Assay to monitor cytotoxicity in HepG2 cells - 24 hour (AID 1224878); conditions: CellTox Green fluorescence; series mostly up to 76.8 µM; also: nearly all actives have a fitted effect of over 45% in size
From the text: National Center for Advancing Translational Sciences [NCATS]
NIH Chemical Genomics Center [NCGC]
U.S. Environmental Protection Agency [EPA]
National Institutes of Environmental Health Sciences [NIEHS]
National Toxicology Program [NTP]
Cell-based models are critical for drug discovery. Determining the natural cytotoxic effects resulting from test compounds is an essential research activity. A CellTox Green Cytotoxicity Assay to monitor cytotoxicity in real time of continues cell culture during 40 hours of the compound treatment was used to screen Tox21 10K library compounds in HepG2 cells. CellTox Green Cytotoxicity Assay is a nonlytic, homogeneous, biofluorescent method to measure cytotoxicity in cell culture after experimental manipulation. The assay system uses a proprietary asymmetric cyanine dye that is excluded from viable cells but preferentially stains the dead cell's DNA. […] Viable cells produce no appreciable increases in fluorescence. Therefore, the fluorescence signal produced by the binding interaction with dead cell DNA is proportional to cytotoxicity.
The mixture of HepG2 cell suspension and reagents were dispensed at 600cells/6 ul/well in 1536-well tissue culture treated black solid bottom plates using a Multidrop dispenser. After the assay plates were incubated at a 37 C/5% CO2 incubator for 5 hours, 23 nL of compounds dissolved in DMSO, positive and negative controls was transferred to the assay plate by a pintool work station. The plates were incubated at 37 C for 40 hours. The fluorescence intensity were measured at 0h, 8h, 16h, 24h, 32h and 40h time points using ViewLux plate reader during compound treatment.
Potency is read from the fitted curve at half-maximal effect.

Row | SMILES | Potency
1 | c1ccc2[nH]c(-c3cscn3)nc2c1 | inactive
2 | Cc1c(N(C)C)c(=O)n(-c2ccccc2)n1C | inactive
3 | O=C(O)CCCCC1CCSS1 (stereo not given) | inactive
4 | C=C(C)OC(C)=O | inactive
5 | O=C1OC(c2ccc(O)cc2)(c2ccc(O)cc2)c2ccccc21 | inactive
6 | C1CNCCN1 | inactive
7 | COC(=O)C1CCC(C(=O)OC)CC1 (stereo not given) | inactive
8 | CCCCOC(=O)CCCCCCCCC(=O)OCCCC | inactive
9 | CCc1cc(C(N)=S)ccn1 | inactive
10 | C[C@]12C[C@H](O)[C@H]3[C@@H](CCC4=CC(=O)CC[C@@]43C)[C@@H]1CC[C@@H]2C(=O)CO | inactive
11 | Cc1cnc(NC(=O)C2=C(O)c3ccccc3S(=O)(=O)N2C)s1 | inactive
12 | CN(C)C=O | inactive
13 | Nc1cccc(N)c1 | inactive
14 | CO[C@H]1C=CO[C@@]2(C)Oc3c(C)c(O)c4c(O)c(c(/C=N/N5CCN(C)CC5)c(O)c4c3C2=O)NC(=O)/C(C)=C\C=C[C@H](C)[C@H](O)[C@@H](C)[C@@H](O)[C@@H](C)[C@H](OC(C)=O)[C@@H]1C | inactive
15 | Cc1c(N(C)CS(=O)(=O)O)c(=O)n(-c2ccccc2)n1C | inactive
16 | CC(=O)CCC(C)C | inactive and 38.9 µM (active)
17 | C[C@]12C=CC(=O)C=C1CC[C@@H]1[C@@H]2C(=O)C[C@@]2(C)[C@H]1CC[C@]2(O)C(=O)CO | inactive
18 | N[C@@H](Cc1c[nH]c2ccc(O)cc12)C(=O)O | inactive
19 | CC(C)(C)CC(C)(C)c1ccc(O)c(-n2nc3ccccc3n2)c1 | inactive
20 | Nc1ccc(N=Nc2ccccc2)c(N)n1 | 34.9 µM (active) and 17.4 µM (active)

Row | SMILES | Potency
21 | COc1ccc(O)cc1 | inactive
22 | C#C[C@]1(O)CC[C@H]2[C@@H]3CCc4cc(O)ccc4[C@H]3CC[C@@]21C | 43.3 µM (active) and 6.7 nM (active)
23 | C[C@]12CC[C@@H]3c4ccc(O)cc4CC[C@H]3[C@@H]1CCC2=O | inactive
24 | OCCCc1ccccc1 | inactive
25 | O=C(O)Cc1cccc2ccccc12 | inactive
26 | CN(C)Cc1cc(CN(C)C)c(O)c(CN(C)C)c1 | inactive
27 | CCCCCCCCCCCCCC(=O)OC(C)C | inactive
28 | CCN(CC)CCOC(=O)c1ccc(N)cc1 | inactive
29 | NC(N)=NC(N)=NCCc1ccccc1 | inactive
30 | COc1ccc(C(=O)c2ccccc2)c(O)c1 | inactive
31 | Cn1cnc2c1c(=O)[nH]c(=O)n2C | inactive
32 | O=c1c(-c2ccc(O)cc2)coc2cc(O)cc(O)c12 | inactive
33 | COc1cc(O)c(C(=O)c2ccccc2)cc1S(=O)(=O)O | inactive
34 | COc1cc2c(c(OC)c1OC)-c1ccc(OC)c(=O)cc1[C@@H](NC(C)=O)CC2 | inactive
35 | OC[C@@H](O)[C@@H](O)[C@H](O)[C@H](O)CO | inactive
36 | NC(=O)N/N=C/c1ccc([N+](=O)[O-])o1 | inactive
37 | C#C[C@]1(O)CC[C@H]2[C@@H]3CCC4=CC(=O)CC[C@@H]4[C@H]3CC[C@@]21CC | inactive and 38.9 µM (active)
38 | CC(O)COc1ccccc1 (stereo not given) | inactive
39 | CC(=O)/C=C/C1=C(C)CCCC1(C)C | inactive
40 | CCCCCCCCCCCCCCCCCC(=O)OCC(O)CO (stereo not given) | inactive
